Compound activity from PubChem BioAssay.
Pol beta inh – qHTS Assay for Inhibitors of DNA Polymerase Beta | Pol beta primer extension/strand displacement, fluorescence kinetic | Potency, µM (doses to about 114 µM), inactives show top-dose activity change, negative = inhibition, usual class: inhibitors | 340,000 compounds, 1.3% hits; further: on the % scale 0 is the no-effect control and ±100 the full control effect
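Values derive from four-parameter Hill fits of normalized kinetic data: reads at 0 and 10 min following addition of 50 nM substrate to 10 nM Pol beta preincubated 15 min with compound.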
Pol eta inh-1 – qHTS for Inhibitors of Polymerase Eta | Potency, µM (doses to about 114 µM), without a hit: top-dose activity change, negative = inhibition, hits mostly inhibitors | DNA polymerase eta (Homo sapiens), Q9Y253 | recombinant Pol eta, fluorescent DNA replication assay | 390,000 compounds, 1.2% hits; further: on the % scale 0 is the no-effect control and ±100 the full control effect
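Pol eta at 10 nM preincubated with compounds 15 min at room temperature; reaction started with fluorescent substrate (50 nM final) and read kinetically at 0 and 10 min.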
WRN helicase inh-1 – qHTS for Inhibitors of WRN Helicase; Potency, µM (top dose mostly 114 µM), without a hit: top-dose activity change, negative = inhibition, hits mostly inhibitors; Bifunctional 3'-5' exonuclease/ATP-dependent helicase WRN (Homo sapiens), Q14191; WRN helicase unwinding, fluorescent forked duplex, kinetic; 360,000 compounds, 0.46% hits; further: on the % scale 0 is the no-effect control and ±100 the full control effect; nearly all actives have a fitted effect of over 55% in size
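WRN at 20 nM final was preincubated with compound for 15 min at room temperature; reaction started with 100 nM forked duplex oligonucleotide carrying fluorophore and quencher plus 2 mM ATP (final). Unwinding followed kinetically by red fluorescence (ex 525/em 598 nm).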
Pol iota inh – qHTS for Inhibitors of Polymerase Iota; DNA polymerase iota (Homo sapiens), Q9UNA4; Pol iota fluorescent replication assay, 10 min; Potency, µM (series often up to 115 µM), for the others: at the top dose activity, negative = inhibition, actives largely listed as inhibitors; 390,000 compounds, 1% hits; AID 588590, 2011
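Pol iota at 10 nM preincubated 15 min with compounds at room temperature; reaction started with fluorescent substrate, 50 nM final. Fluorescence read kinetically at 0 and 10 min; buffer-only wells as negative control.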
Pol kappa inh-1 – qHTS for Inhibitors of Polymerase Kappa. purified Pol kappa, fluorescent DNA synthesis assay, 10 min. AID 588579, 2011. Potency, µM (top dose mostly 107 µM), for the others: at the highest dose activity, negative = inhibition, actives largely listed as inhibitors. 400,000 compounds, 0.53% hits; further: on the % scale 0 is the no-effect control and ±100 the full control effect
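Readout: fluorescence, taken kinetically at 0 and 10 min. Conditions: 10 nM Pol kappa, 15 min RT compound preincubation, 50 nM substrate final. Controls: enzyme-free buffer wells.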
L3MBTL1 block – qHTS Assay for the Inhibitors of L3MBTL1 | Lethal(3)malignant brain tumor-like protein 1 (Homo sapiens), Q9Y468 | AlphaScreen L3MBTL1–H3K9me1 peptide binding | Potency, µM (top dose mostly 57.1 µM), for the others: at the top dose activity, negative = inhibition, actives largely listed as inhibitors | 230,000 compounds, 0.66% hits; further: on the % scale 0 is the no-effect control and ±100 the full control effect; nearly all actives have a fitted effect of over 60% in size
Target sequence (Q9Y468 whole entry, looked up): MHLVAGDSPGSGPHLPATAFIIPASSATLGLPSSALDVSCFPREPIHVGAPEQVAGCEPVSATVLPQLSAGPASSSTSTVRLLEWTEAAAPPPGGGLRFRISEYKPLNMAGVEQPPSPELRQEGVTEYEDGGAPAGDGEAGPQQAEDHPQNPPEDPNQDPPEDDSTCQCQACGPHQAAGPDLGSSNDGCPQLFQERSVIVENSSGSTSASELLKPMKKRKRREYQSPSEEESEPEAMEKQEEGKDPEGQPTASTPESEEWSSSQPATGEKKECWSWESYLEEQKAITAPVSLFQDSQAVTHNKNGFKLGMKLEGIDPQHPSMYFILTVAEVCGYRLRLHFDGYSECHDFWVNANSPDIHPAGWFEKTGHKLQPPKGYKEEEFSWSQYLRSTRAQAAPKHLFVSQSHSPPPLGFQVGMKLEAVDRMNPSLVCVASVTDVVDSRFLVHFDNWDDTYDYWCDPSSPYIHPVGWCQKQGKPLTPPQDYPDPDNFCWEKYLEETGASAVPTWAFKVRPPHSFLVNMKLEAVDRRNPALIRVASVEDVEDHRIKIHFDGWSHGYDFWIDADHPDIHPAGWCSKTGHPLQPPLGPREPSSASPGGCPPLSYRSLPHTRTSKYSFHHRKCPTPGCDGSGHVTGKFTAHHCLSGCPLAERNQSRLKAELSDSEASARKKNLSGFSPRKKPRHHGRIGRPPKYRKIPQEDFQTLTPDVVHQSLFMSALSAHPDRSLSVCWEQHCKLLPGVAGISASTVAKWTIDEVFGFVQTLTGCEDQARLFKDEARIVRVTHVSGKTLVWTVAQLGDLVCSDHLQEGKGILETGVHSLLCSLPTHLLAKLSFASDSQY
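L3MBTL1 (50 nM) pre-complexed 30 min with biotinylated H3(1-15)K9me1 peptide (75 nM), then compounds added for 30 min at room temperature; AlphaScreen streptavidin donor/nickel chelate acceptor beads (10 ug/mL final) read after 30 min dark incubation.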
Pol kappa inh-2 – qHTS for Inhibitors of Polymerase Kappa: Confirmatory Assay for Cherry-picked Compounds | shares compounds with Pol eta inh-1 | Potency, µM, usual class: inhibitors | 920 compounds, 76% hits | purified Pol-kappa, fluorescent strand-displacement substrate
Pol eta inh-2 – qHTS for Inhibitors of Polymerase Eta: Confirmatory Assay for Cherry-picked Compounds. shares compounds with Pol eta inh-1. Pol eta primer extension, TAMRA/BHQ fluorescence, 10 min. Potency, µM, most hits filed as inhibitors. 2,600 compounds, 64% hits
WRN helicase inh-2 – qHTS for Inhibitors of WRN Helicase: Confirmatory Assay for Cherry-picked Compounds; shares compounds with WRN helicase inh-1; WRN helicase DNA unwinding, fluorescence kinetic; Potency, µM (series often up to 57.1 µM), without a hit: top-dose activity, negative = inhibition, usual class: inhibitors; 610 compounds, 63% hits; AID 720497, 2013; further: nearly all actives have a fitted effect of over 65% in size
TO displacement – qHTS for Inhibitors of WRN Helicase: Thiazole Orange DNA Binding Counterscreen; shares compounds with WRN helicase inh-1; thiazole orange DNA binding displacement, fluorescence; Potency, µM (doses to about 57.1 µM), without a hit: top-dose activity change, negative = inhibition, actives largely listed as inhibitors; 610 compounds, 10% hits; AID 720499, 2013;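 further: drop in dye fluorescence marks compound binding to DNA; on the % scale 0 is the no-effect control and ±100 the full control effect; nearly all actives have a fitted effect of over 60% in size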
BLM counter – qHTS for Inhibitors of WRN Helicase: BLM Helicase Counterscreen for WRN Inhibitors | shares compounds with WRN helicase inh-1 | Recombinant BLM helicase DNA unwinding, red fluorescence | Potency, µM (series often up to 57.1 µM), without a hit: at the top dose activity change, negative = inhibition, hits mostly inhibitors | 610 compounds, 60% hits; further: nearly all actives have a fitted effect of over 60% in size
* marks the source's active call; other numbers are inactive results; [ ] = another dose, or the depositor's remark. An excerpt weighted towards active compounds, which were near 2.5% of everything screened. The call rests on the fitted dose curve; in most records, active means well fitted curve in the direction sought with a large enough effect; inconclusive means small, poorly fitted or top-dose-only effect, or another doubt; inactive means no such curve, though single readings can be large; an effect the other way counts as inactive or inconclusive. Potency means the concentration at half of the fitted maximal effect.

`Cc1c(C=C2C(=O)NC(=O)NC2=O)c(=O)n(-c2ccccc2)n1C` gave Pol beta inh -13.2%, Pol eta inh-1 -15.5%, WRN helicase inh-1 -10.1%, Pol iota inh 162.1%, Pol kappa inh-1 -21.2% and L3MBTL1 block 11.6%.
CCC(C)N1C(=O)/C(=C\c2cnc(N(C)C)nc2)C(=O)NC1=S (stereo not drawn) was read as Pol beta inh 15.1%, Pol eta inh-1 -6.5%, WRN helicase inh-1 50.1µM*, Pol iota inh inconclusive, Pol kappa inh-1 1.8%, L3MBTL1 block -4.5%[11.4 µM], WRN helicase inh-2 -5.5%, TO displacement 7.4% and BLM counter -17.7%.
O=C1NC(=O)C(=Cc2c(Cl)cccc2Cl)C(=O)N1 was read as Pol eta inh-1 -3.2%, WRN helicase inh-1 35.5µM*, Pol iota inh -1.4%, Pol kappa inh-1 -21.1%, WRN helicase inh-2 -0.4%, TO displacement -3.1% and BLM counter -4.4%.
`C=CCN(CC=C)C(=O)CCN1CC1C` (stereo not drawn) gave Pol eta inh-1 -18.5%, WRN helicase inh-1 10.6%, Pol iota inh 8.4% and Pol kappa inh-1 -4.5%.
`COC1=CC(=O)O[C@H](/C=C/c2ccc3c(c2)OCO3)C1` gave Pol kappa inh-1 13.2%[60.1 µM].
`Cc1ccc(-n2nc(C)cc2NC(=O)COc2cc(C)cc3oc(=O)c4c(c23)CCC4)cc1` gave Pol beta inh 16.3%, Pol eta inh-1 -0.7%, WRN helicase inh-1 4.1%, Pol iota inh 80.3%, Pol kappa inh-1 -3.8% and L3MBTL1 block 2.4%.
O=C1NCN(c2ccccc2)C12CCN(C(c1ccccc1)c1nnnn1Cc1ccccc1)CC2 (stereo not drawn) was read as WRN helicase inh-1 1.4%.
CCN1C[C@@]2(COC(=O)c3ccccc3N3C(=O)CC(C)C3=O)CC[C@H](OC)[C@]34C5C[C@@H]6[C@@H](OC)C[C@@](O)(C5[C@H]6OC)[C@@](O)(C13)[C@@H](OC)C24 (stereo partly drawn) was read as Pol kappa inh-1 -4.8%[19.4 µM].
Screening O=[N+]([O-])c1ccc(N2CCCC2)c(F)c1Br returned Pol beta inh 42.5%, Pol eta inh-1 -14.1%, WRN helicase inh-1 3.4%, Pol iota inh inconclusive, Pol kappa inh-1 -4.0% and L3MBTL1 block -18.3%.
For CCOc1cc(C=C2C(=O)NC(=O)NC2=O)ccc1OCC(=O)N1CCOCC1 the results were Pol beta inh 17.0%, Pol eta inh-1 -10.2%, WRN helicase inh-1 inconclusive, Pol iota inh 12.2%, Pol kappa inh-1 -3.1%, L3MBTL1 block -2.0%, WRN helicase inh-2 -4.2%, TO displacement -2.9% and BLM counter -11.1%.
`O=C1CC=C2C3CC4N(CCC45c4cc(O)c(O)cc4N1C25)CC3=CCBr` (stereo not drawn) gave Pol eta inh-1 inconclusive, WRN helicase inh-1 28.2µM*, Pol iota inh 39.8µM*, Pol kappa inh-1 inconclusive, WRN helicase inh-2 19.2µM*, TO displacement -3.7% and BLM counter 5.41µM*.
For CN(C)c1ccc(C=C2C(=O)NC(=O)NC2=O)cc1 the results were Pol eta inh-1 -2.6%, WRN helicase inh-1 -27.9%, Pol iota inh inconclusive and Pol kappa inh-1 3.9%.
Screening CN(C)C(=O)Oc1ccc(Br)cc1C(=O)Nc1ccc(F)c(Cl)c1 returned Pol beta inh 2.7%, Pol eta inh-1 -22.4%, WRN helicase inh-1 -3.8%, Pol iota inh 2.8%, Pol kappa inh-1 3.3% and L3MBTL1 block 0.9%.
Cc1ccccc1N1C(=O)NC(=O)/C(=C\c2cnn(-c3ccccc3)c2)C1=O was read as Pol beta inh 15.8µM*, Pol eta inh-1 22.4µM*, WRN helicase inh-1 inconclusive, Pol iota inh -6.2%, Pol kappa inh-1 -4.9%, L3MBTL1 block -16.9% and Pol eta inh-2 inconclusive.
Screening COc1cc(C=C2C(=O)NC(=O)NC2=O)ccc1OS(=O)(=O)c1ccccc1[N+](=O)[O-] returned Pol beta inh 19.9%, Pol eta inh-1 -19.0%, WRN helicase inh-1 28.2µM*, Pol iota inh inconclusive, Pol kappa inh-1 -14.4%, WRN helicase inh-2 -20.2%, TO displacement -10.0% and BLM counter -3.6%.
For Cc1ccc(OCCOc2cccc(C=C3C(=O)NC(=O)NC3=O)c2)c(C)c1 the results were Pol beta inh inconclusive, Pol eta inh-1 -21.8%, WRN helicase inh-1 35.5µM*, Pol iota inh inconclusive, Pol kappa inh-1 -19.1%, L3MBTL1 block 26.3%, WRN helicase inh-2 inconclusive, TO displacement -23.3% and BLM counter 27.1µM*.
For CN(C)CC(C(=O)Cc1ccccc1)c1ccccc1 (stereo not drawn) the results were Pol eta inh-1 -13.5%, WRN helicase inh-1 44.7µM*, Pol iota inh inconclusive, Pol kappa inh-1 -6.3%, WRN helicase inh-2 0.304µM*, TO displacement 2.5% and BLM counter inconclusive.
